Bioassay records (PubChem)
Only some compounds are listed: those with a hit (about 1.3% of all), similar ones and a draw of the others.
UBC9 SUMO inh = inhibitors of in vitro SUMOylation cascade, primary screen, biochemical, HTRF, uHTS; SUMO-conjugating enzyme UBC9 (Homo sapiens), P63279; inhibition, % at 35 µM; HTRF SUMOylation assay, SAE1/SAE2 + UBC9; 0.36% of 290,000 active; in the data active = inhibition above about 50%, passing the limit was not always enough
Target sequence (P63279 whole entry, looked up): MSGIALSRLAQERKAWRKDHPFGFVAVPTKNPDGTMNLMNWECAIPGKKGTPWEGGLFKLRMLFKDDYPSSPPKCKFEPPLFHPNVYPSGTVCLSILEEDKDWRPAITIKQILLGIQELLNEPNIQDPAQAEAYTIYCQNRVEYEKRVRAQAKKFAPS
NCF1 inh = p47phox/p22phox peptide binding inhibitors, primary screen, biochemical, uHTS, NADPH oxidase regulatory subunit; inhibition, % at 24.7 µM; fluorescence polarization, 2 h; 0.53% of 220,000 active; Neutrophil cytosol factor 1 (Homo sapiens), P14598; AID 1274, 2008;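 note: 0% = p47phox with labelled peptide and 100% = labelled peptide alone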
Target sequence (P14598 whole entry, looked up): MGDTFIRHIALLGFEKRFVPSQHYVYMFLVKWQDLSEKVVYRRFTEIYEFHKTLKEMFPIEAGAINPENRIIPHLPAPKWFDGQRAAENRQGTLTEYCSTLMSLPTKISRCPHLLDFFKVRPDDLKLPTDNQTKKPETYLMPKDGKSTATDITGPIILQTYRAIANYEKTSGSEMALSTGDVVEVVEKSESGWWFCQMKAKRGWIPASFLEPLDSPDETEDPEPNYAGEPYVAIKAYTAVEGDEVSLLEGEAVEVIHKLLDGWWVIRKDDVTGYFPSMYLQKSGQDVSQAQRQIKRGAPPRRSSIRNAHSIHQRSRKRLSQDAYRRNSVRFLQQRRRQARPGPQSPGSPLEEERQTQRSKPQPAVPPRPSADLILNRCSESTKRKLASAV
eIF4E-4G inh = eIF4E–eIF4G protein interaction inhibitors, primary screen, biochemical, uHTS, TR-FRET, eIF4GI fragment; inhibition, % at 21.7 µM; 0.37% of 220,000 active; TR-FRET eIF4E-eIF4GI(517-606) binding, 2 h; Eukaryotic translation initiation factor 4E (Mus musculus) + Eukaryotic translation …;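 note: 0% = full FRET control wells and 100% = background wells lacking eIF4GI fragment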
14-3-3 Bad inh = inhibitors of 14-3-3 zeta/Bad binding, primary screen, biochemical, TR-FRET, bovine 14-3-3 zeta; 14-3-3 protein zeta/delta (Bos taurus), P63103; TR-FRET 14-3-3zeta/Dy647-pBad peptide displacement, 1 h; inhibition, % at 21.7 µM; 0.71% of 220,000 active;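 active = inhibition above about 70%, limit read from the data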;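 note: 0% = full 14-3-3 plus peptide FRET controls and 100% = background without 14-3-3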
Active calls of the source: *; ? = inconclusive; · = not tested or not shown; ! = not confirmed by another sample; [ ] = dose if it differs, or a comment.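 Rule for the calls, unless noted: active = inhibition above about 30% (limit read from the data); inactive = the rest.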

SMILES	UBC9 SUMO inh	NCF1 inh	eIF4E-4G inh	14-3-3 Bad inh
COCc1cc(=O)n2[nH]c(-c3ccsc3-n3c(C)ccc3C)cc2n1	48	-13	0	5
CCOC(=O)c1c(NC(=O)CSc2nc3ccccc3c(=O)n2-c2ccc(F)cc2)sc(C(C)=O)c1C	3	-52	19	-11
Oc1ccc(N=Cc2ccc(O)c(O)c2)cc1	?	18	19	86*[fluorescence artefact?]
COc1ccc(NC(=O)C2CC(=O)N/C(=N/N=C/c3ccco3)S2)cc1 (configuration not stated)	-11	-22	18	1
CN(C)Cc1nc2ccccc2c(=O)n1Cc1nc(-c2cccc([N+](=O)[O-])c2)cs1	-11	2	0	98*
CC(C)C(c1nnnn1C1CCCCC1)N1CCOCC1 (configuration not stated)	13	-11	2	8
CN(C)c1ncc(C2=C(Cl)C(=O)C(N3CCCC3)=C(Cl)C2=O)s1	·	1	53*[fluorescence artefact?]	79*[fluorescence artefact?]
CC(C)c1ccc(/C=C2\CC/C(=C\C=N\N(C)C)C2=O)cc1	20	76*	-14	-6
CCOC(=O)CC1C(=O)NCCN1C(=O)Nc1ccc(Cl)cc1 (configuration not stated)	6	-7	3	73*[fluorescence artefact?]
COc1ccc(C2C(C#N)=C(N)Oc3cc4c(cc32)OCO4)cc1 (configuration not stated)	7	64*	6	-7
CCOC(=O)Nc1ccc(OCc2nnc3c4ccccc4c(C)nn23)cc1	0	14	-3	9
Cc1cc(=O)oc2cc(OCc3ccc(C(=O)OCC(=O)NC4CCS(=O)(=O)C4)cc3)ccc12 (configuration not stated)	13	-61	7	30
CC(=O)c1cnc(N(C)C)s1	3	-4	3	-2
O=C(Nc1cccc(Cl)c1)Nc1nnc(-c2ccncc2)s1	56*	-9	4	81*
Nc1ccc(S(=O)(=O)N2CCOCCOCCOCCOCCOCC2)cc1	-8	·	·	·
Nc1ccc2nn(-c3cccc4ccccc34)nc2c1	58*	-4	14	-17
Fc1ccc(COc2ccc(Br)cc2CNCc2ccncc2)cc1	-19	-1	9	84*
O=C(Cc1ccccc1)NC(=S)Nc1ccc2oc(-c3ccccc3)nc2c1	-12	-2	2	-1
COc1ccc(C(C(=O)NCC2CCCO2)N(C(=O)c2snc(C(N)=O)c2N)c2ccccc2C)cc1OC (configuration not stated)	17	·	·	·
COC(=O)c1ccccc1NC(=O)CCS(=O)(=O)c1ccc(Br)cc1	7	-14	11	81*
COC(=O)c1cc(Br)c(=O)n(-c2ccc(F)cc2)c1	-3	31*	-5	0
COCCN1C=C2C(=O)C(C)(OC(=O)C3CCCC3)C(=O)C(c3ccccc3)=C2C=C1CCCC(=O)OC (configuration not stated)	-14	16	-7	2
COc1cc(NC(=O)c2cnc(N)s2)cc(C(=O)Nc2cccc(C(F)(F)F)c2)c1	·	-46	31*	68
O=C(O)/C=C\C(=O)Nc1cccc(NC(=O)c2ccccc2)c1	0	4	-2	-9
COc1ccccc1N1CCN(C(=O)C(=O)c2cn(CC(=O)N3CCOCC3)c3ccccc23)CC1	8	·	·	·
SMILES	UBC9 SUMO inh	NCF1 inh	eIF4E-4G inh	14-3-3 Bad inh
Cc1ccc(-c2c[n+](CC(=O)Nc3cc(=O)n(C)c(=O)n3C)c3n2CCC3)cc1	14	-17	2	10
Cc1cccn2c(/C=N/OCc3cccc(F)c3)c(-c3ccc(Cl)cc3)nc12	-7	3	-5	-2
Cc1ccc(O)c(NC2=C(Cl)C(=O)N(Cc3ccccc3)C2=O)c1	-18	-12	31*	35
Cc1cccc(N=C2NC(=O)S/C2=C\c2ccco2)c1	36	-27	5	-3
COc1ccc2nc(COC(=O)c3ccco3)c(C(C)=O)[n+]([O-])c2c1	10	8	-3	86*[fluorescence artefact?]
Cc1ccccc1NC(=O)Cn1c(O)c(N=NC(=O)c2ccccc2O)c2ccccc21	·	50*	17	92*[fluorescence artefact?]
COC(=O)CN1C(=O)[C@H]2[C@@H](c3ccc(C)o3)N3C(=O)CN(Cc4ccccc4)C(=O)[C@@]3(C)[C@H]2C1=O	-2	·	·	·
COc1ccc(CNC(=O)C2CCN(C(=O)[C@@H]3Cc4ccccc4CN3)CC2)cc1	-6	·	·	·
O=C(O)c1cc([N+](=O)[O-])c(Sc2nc3ccccc3[nH]2)c([N+](=O)[O-])c1	-1	·	·	·
O=C(NC(NC(=S)Nc1ccccc1C(=O)O)C(Cl)(Cl)Cl)c1cccc([N+](=O)[O-])c1 (configuration not stated)	5	-3	14	73*
CC(C)C(C(=O)O)N1C(=O)/C(=C/C=C/c2ccco2)SC1=S (configuration not stated)	76*	-81	46*	71*[fluorescence artefact?]
OCCN1CCN(CC(O)COCc2ccc3c(c2)OCO3)CC1 (configuration not stated)	15	6	-1	49
O=C(O)C1CCCN1c1ncccn1 (configuration not stated)	10	78*	-1	-9
Cc1nc(SCc2c(F)cccc2Cl)n[nH]1	12	-8	-6	85*
O=C(COc1ccccc1)Nc1ccc(S(=O)(=O)Nc2ccccn2)cc1	-4	·	·	·
CCOC(=O)C(C)n1ncn2cccc2c1=O (configuration not stated)	6	-25	43*[fluorescence artefact?]	3
O=C(N/N=C/c1ccc(OC(=O)c2cccc(F)c2)cc1)c1cccnc1	16	·	·	·
CSCC[C@H](NC(=O)OC(C)(C)C)C(=O)N/N=C/c1ccc2nccnc2c1	12	3	3	-3
Cc1ccccc1NC(=O)c1ccc(S(=O)(=O)N(C)C)cc1	-19	-13	2	3
COC(=O)C1=NN(c2ccc(OC)cc2)C2C(=O)N(c3ccccc3OC)C(=O)C12 (configuration not stated)	22	-10	39*	1
COc1cccc(NC(=O)Nc2ccncc2)c1	3	0	-2	-5
O=c1c(-c2ccc(Cl)cc2)coc2c(CN3CCOCC3)c(O)ccc12	38	-12	7	-1
Fc1cccc(Cl)c1C1Nc2cccc3cccc(c23)N1	56	·	·	·
O=C(CN(Cc1ccccc1Cl)C(=O)c1csnn1)NCc1ccccc1	17	·	·	·
CC(C)NC(=O)c1cc(-c2cccs2)on1	12	-8	1	71*
SMILES	UBC9 SUMO inh	NCF1 inh	eIF4E-4G inh	14-3-3 Bad inh
C=CCc1ccc(OCCOCCOc2cccc3ccc(C)nc23)c(OC)c1	-16	-3	10	74*
S=C(Nc1ccc(Cl)cc1)Nc1cccc2cnccc12	99	-11	8	-1
Nc1nc(CSc2nc3ccccc3[nH]2)nc(N2CCOCC2)n1	-4	-11	2	16
O=C(NCc1cccnc1)c1cc(-c2ccccc2)on1	12	7	2	2
CCOc1ccc(/C(O)=C2/C(=O)C(=O)N(CCCn3ccnc3)C2c2cccs2)cc1Cl (configuration not stated)	17	-4	4	25
OCC1(CO)COC2(CCCC2)N1	5	62*!	8	-9
